From PubChem BioAssay (EPA / NIEHS) come the findings set out here.

As a reminder, the AC50 is the midpoint of the concentration-response curve, whichever way the signal moves.

Structures are written as SMILES. Activity calls are given as the source filed them. How the source made its calls: active means hit-call score of the fitted dose curve at least 0.9, where 1 is the maximum; inactive means score below 0.9.

What all share (settings): mRNA level, 48 h; actives raise or lower the signal
Read-out in assay [1]: Tumor necrosis factor receptor superfamily member 6 (Homo sapiens) (UniProt P25445)
Briefly: LTEA_HepaRG_FAS: Life Technologies and Expression Analysis (LTEA) Assay for Fas cell surface death receptor (FAS) using HepaRG (AID 2283447). The gist of the method: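 Differentiated HepaRG cells in serum-free induction medium were exposed 48 h to 8 half-log concentrations up to 100 uM in 0.5% DMSO, in duplicate. FAS mRNA was measured by qRT-PCR normalised to ACTB, GAPDH and POLR2A; bidirectional fit versus DMSO.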

Read-out in assay [2]: Fatty acid synthase (Homo sapiens) (UniProt P49327)
Briefly: LTEA_HepaRG_FASN: Life Technologies and Expression Analysis (LTEA) Assay for Fatty Acid Synthase (FASN) using HepaRG (AID 2283448). The gist of the method:
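FASN transcript measured by TaqMan qRT-PCR, normalised to three housekeeping genes, after 48 h chemical exposure of HepaRG cells. Eight-point half-log series from 100 uM in 0.5% DMSO, duplicates; gain or loss fitted against vehicle.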

Read-out in assay [3]: Cyclin Dependent Kinase Inhibitor 1A (CDKN1A), CDKN1A (gene 1026)
The assay can be described thus: LTEA_HepaRG_CDKN1A: Life Technologies and Expression Analysis (LTEA) Assay for Cyclin Dependent Kinase Inhibitor 1A (CDKN1A) using HepaRG (AID 2283450). The gist of the method:
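Differentiated HepaRG cells in serum-free induction medium, exposed 48 h in duplicate to eight half-log concentrations up to 100 uM in 0.5% DMSO. mRNA measured by TaqMan qRT-PCR, normalized to ACTB, GAPDH, POLR2A; bidirectional fit versus DMSO.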

Read-out in assay [4]: Cyclin D1 (CCND1), CCND1 (gene 595)
Briefly: LTEA_HepaRG_CCND1: Life Technologies and Expression Analysis (LTEA) Assay for Cyclin D1 (CCND1) using HepaRG (AID 2283451).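 On AC50: TaqMan qRT-PCR transcript level normalised to ACTB GAPDH and POLR2A housekeeping genes.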 The gist of the method: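 Differentiated HepaRG cells exposed 48 h in serum-free induction medium to eight half-log concentrations from 100 uM top, 0.5% DMSO, duplicates. CCND1 mRNA measured by Fluidigm TaqMan qRT-PCR, normalised to ACTB, GAPDH, POLR2A; bidirectional fit.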

Read-out in assay [5]: flavin-containing dimethylaniline monooxygenases 3 (FMO3), FMO3 (gene 2328)
Briefly: LTEA_HepaRG_FMO3: Life Technologies and Expression Analysis (LTEA) Assay for flavin-containing dimethylaniline monooxygenases 3 (FMO3) using HepaRG (AID 2283453).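 On AC50: FMO3 transcript by TaqMan qRT-PCR normalized to ACTB GAPDH and POLR2A.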 The gist of the method: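 FMO3 transcript quantified by TaqMan qRT-PCR against three housekeeping genes after 48 h chemical exposure of HepaRG cells. Eight-point half-log series, top 100 uM, 0.5% DMSO vehicle; phenobarbital 1mM induction control; up- or down-regulation fitted.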

Read-out in assay [6]: CFLAR gene, CFLAR (gene 8837)
The assay can be described thus: LTEA_HepaRG_CFLAR: Life Technologies and Expression Analysis (LTEA) Assay for CFLAR gene using HepaRG (AID 2283455). The gist of the method:
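qRT-PCR read-out (Fluidigm/TaqMan) of CFLAR mRNA, normalized to three housekeeping genes, in differentiated human HepaRG cells after 48 h chemical exposure; 8-point half-log series from 100 uM in 0.5% DMSO; bidirectional curve fitting versus DMSO.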

Read-out in assay [7]: Forkhead box O1 (FOXO1), FOXO1 (gene 2308)
The assay can be described thus: LTEA_HepaRG_FOXO1: Life Technologies and Expression Analysis (LTEA) Assay for Forkhead box O1 (FOXO1) using HepaRG (AID 2283456). Summed up: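 HepaRG, 48 h exposure, 8-pt half-log series from 100 uM in 0.5% DMSO, duplicates; Fluidigm qRT-PCR mRNA, housekeeping-normalised; bidirectional fit vs DMSO baseline.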

Read-out in assay [8]: Cytochrome P450 (CYP1A1), CYP1A1 (gene 1543)
Briefly: LTEA_HepaRG_CYP1A1: Life Technologies and Expression Analysis (LTEA) Assay for Cytochrome P450 (CYP1A1) using HepaRG (AID 2283454). The gist of the method:
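Differentiated human HepaRG cells, after 48 h plating, exposed in duplicate for 48 h in serum-free induction medium to 8 half-log concentrations up to 100 uM in 0.5% DMSO. CYP1A1 mRNA by qRT-PCR, normalized to ACTB/GAPDH/POLR2A; bidirectional fit versus DMSO.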

Read-out in assay [9]: Cyclin D2 (CCND2), CCND2 (gene 894)
Briefly: LTEA_HepaRG_CCND2: Life Technologies and Expression Analysis (LTEA) Assay for Cyclin D2 (CCND2) using HepaRG (AID 2283449).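 Further: CCND2 transcript measured by TaqMan qRT-PCR and normalised to three housekeeping genes.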 Summed up: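 HepaRG, 48 h dosing, 8-pt half-log curve from 100 uM, 0.5% DMSO; duplicate wells. Readout: CCND2 transcript by microfluidic qRT-PCR, housekeeping-normalised; bidirectional fit vs DMSO baseline.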

Read-out in assay [10]: catalase (CAT), CAT (gene 847)
The assay can be described thus: LTEA_HepaRG_CAT: Life Technologies and Expression Analysis (LTEA) Assay for catalase (CAT) using HepaRG (AID 2283452). The gist of the method: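 HepaRG cells in serum-free induction medium, 0.5% DMSO vehicle, exposed 48 h in duplicate over 8 half-log concentrations from 100 uM. CAT mRNA measured by qRT-PCR, normalized to ACTB, GAPDH, POLR2A; bidirectional fit versus DMSO.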

Sequence of Fatty acid synthase (Homo sapiens) (P49327 whole entry, looked up): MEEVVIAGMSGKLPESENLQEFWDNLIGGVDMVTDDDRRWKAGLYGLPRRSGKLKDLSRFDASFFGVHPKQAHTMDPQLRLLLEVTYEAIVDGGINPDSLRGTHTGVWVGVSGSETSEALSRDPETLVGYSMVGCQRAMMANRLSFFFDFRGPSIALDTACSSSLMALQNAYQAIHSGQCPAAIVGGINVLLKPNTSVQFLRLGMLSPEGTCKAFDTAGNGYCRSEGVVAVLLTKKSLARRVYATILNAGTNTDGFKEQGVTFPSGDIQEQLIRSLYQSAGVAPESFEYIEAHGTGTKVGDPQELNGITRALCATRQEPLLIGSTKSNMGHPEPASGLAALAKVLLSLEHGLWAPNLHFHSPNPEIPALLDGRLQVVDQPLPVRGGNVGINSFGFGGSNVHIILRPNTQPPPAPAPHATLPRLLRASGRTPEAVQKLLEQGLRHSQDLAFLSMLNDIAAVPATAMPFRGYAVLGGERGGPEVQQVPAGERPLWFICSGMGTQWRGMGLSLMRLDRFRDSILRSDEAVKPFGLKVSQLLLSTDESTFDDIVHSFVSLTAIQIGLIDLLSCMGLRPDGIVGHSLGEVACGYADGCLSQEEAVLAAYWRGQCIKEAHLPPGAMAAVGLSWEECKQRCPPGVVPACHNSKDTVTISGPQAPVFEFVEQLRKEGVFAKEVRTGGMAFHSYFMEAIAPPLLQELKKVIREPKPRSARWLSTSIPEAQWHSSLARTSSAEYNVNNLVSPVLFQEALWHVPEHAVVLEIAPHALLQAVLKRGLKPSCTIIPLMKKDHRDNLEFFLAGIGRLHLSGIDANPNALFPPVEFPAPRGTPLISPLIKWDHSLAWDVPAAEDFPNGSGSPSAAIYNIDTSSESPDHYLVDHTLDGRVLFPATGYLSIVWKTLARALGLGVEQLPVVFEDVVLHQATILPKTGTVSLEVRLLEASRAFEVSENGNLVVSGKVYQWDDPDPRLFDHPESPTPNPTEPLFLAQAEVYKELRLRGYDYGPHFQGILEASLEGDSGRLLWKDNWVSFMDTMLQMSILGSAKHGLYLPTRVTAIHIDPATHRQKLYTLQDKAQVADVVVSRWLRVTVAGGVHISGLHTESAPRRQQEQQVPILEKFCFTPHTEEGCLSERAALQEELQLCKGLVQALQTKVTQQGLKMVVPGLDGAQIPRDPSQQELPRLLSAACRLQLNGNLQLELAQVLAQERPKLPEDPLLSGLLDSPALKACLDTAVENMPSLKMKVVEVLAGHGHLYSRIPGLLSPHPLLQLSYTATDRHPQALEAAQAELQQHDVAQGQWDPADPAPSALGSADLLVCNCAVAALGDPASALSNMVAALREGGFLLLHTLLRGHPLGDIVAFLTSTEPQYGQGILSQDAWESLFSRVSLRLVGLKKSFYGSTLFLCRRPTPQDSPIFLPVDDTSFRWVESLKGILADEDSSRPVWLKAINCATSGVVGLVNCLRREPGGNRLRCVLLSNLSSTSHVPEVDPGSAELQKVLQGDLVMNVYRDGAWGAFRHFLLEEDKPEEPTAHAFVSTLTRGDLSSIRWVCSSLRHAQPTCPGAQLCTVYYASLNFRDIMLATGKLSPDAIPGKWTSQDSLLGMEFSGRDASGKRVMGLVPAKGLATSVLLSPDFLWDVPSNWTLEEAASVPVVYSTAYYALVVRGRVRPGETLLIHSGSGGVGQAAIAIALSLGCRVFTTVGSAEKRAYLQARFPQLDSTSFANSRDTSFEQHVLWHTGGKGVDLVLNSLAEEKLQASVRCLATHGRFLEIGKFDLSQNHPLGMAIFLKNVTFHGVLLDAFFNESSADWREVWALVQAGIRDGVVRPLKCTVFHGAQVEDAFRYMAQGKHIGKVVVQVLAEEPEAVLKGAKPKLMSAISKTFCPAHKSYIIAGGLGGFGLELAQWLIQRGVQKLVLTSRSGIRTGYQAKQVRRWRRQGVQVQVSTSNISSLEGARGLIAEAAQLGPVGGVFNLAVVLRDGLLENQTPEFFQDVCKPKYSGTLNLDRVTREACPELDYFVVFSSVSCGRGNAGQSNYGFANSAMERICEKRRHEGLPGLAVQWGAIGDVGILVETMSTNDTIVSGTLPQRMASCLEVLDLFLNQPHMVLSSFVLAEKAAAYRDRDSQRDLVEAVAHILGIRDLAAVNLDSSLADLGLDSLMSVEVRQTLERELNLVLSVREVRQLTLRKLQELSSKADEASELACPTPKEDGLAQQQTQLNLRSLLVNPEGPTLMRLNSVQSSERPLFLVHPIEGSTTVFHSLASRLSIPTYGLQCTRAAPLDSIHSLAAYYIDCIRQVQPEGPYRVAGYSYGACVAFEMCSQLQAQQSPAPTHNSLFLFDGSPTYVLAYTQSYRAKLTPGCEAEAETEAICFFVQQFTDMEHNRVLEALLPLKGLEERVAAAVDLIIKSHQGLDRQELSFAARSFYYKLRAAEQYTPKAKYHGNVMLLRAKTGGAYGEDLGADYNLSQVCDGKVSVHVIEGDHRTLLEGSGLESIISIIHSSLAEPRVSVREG

As for `Cc1cc(SC2=C(O)C[C@@](CCc3ccc(N)cc3)(C(C)C)OC2=O)c(C(C)(C)C)cc1CO`, the compound was called inactive in [1], in assay [2], in [3], in assay [4], in assay [5] and in [6]. In addition, the compound was classed as inactive in [7].

With `Cc1ccc(C(C)(C)C)c(O)c1`, the result in assay [1], in assay [2], in assay [3], in assay [4], in [5] and in assay [6] was inactive. Further, the outcome in assay [7] was inactive.

Regarding `CC1(C)C(=O)NC(=O)N1CO`, the compound was called inactive in assay [1], in assay [2], in assay [3], in assay [4], in [5] and in [6]. Besides, the compound was classed as inactive in assay [7]. For the same compound, in [8], the concentration at half-maximal activity (AC50) was 50 µM (active).

For `CC(=O)CC(c1ccccc1)c1c(O)c2ccccc2oc1=O` (stereo not drawn), in [2], the AC50 is 13.4 µM (active). Moreover, the outcome in assay [9], in assay [3], in assay [4], in assay [10], in assay [5] and in [8] was inactive. In addition, the compound was classed as inactive in [6] and in [7].

Regarding `CO[C@@H]1COCC[C@@H]1N[C@@H]1CC[C@@](C(=O)N2CCc3ncc(C(F)(F)F)cc3C2)(C(C)C)C1`, the compound was called inactive in [1], in [2], in assay [3], in assay [4], in assay [10] and in assay [5]. The result in assay [8], in assay [6] and in assay [7] was inactive.

For `CC(=O)S[C@H](C(=O)N[C@H]1Cc2ccccc2[C@H]2CCC[C@@H](C(=O)O)N2C1=O)C(C)C`, the compound was classed as inactive in assay [1], in assay [2], in [3], in assay [4], in assay [5] and in assay [6]. The compound was called inactive in assay [7].

In the case of `CC(=O)OC1CC(C)OC(C)O1` (stereo not drawn), the result in assay [1], in assay [2], in assay [3], in assay [4], in [10] and in assay [5] was inactive. Also, the call in assay [6] and in [7] was inactive. The concentration at half-maximal activity (AC50) in assay [8] was 50 µM (active).

As to `CCCCCCC(C=O)=Cc1ccccc1`, the call in [1], in [2], in [3], in [4], in [5] and in assay [6] was inactive. Besides, in assay [7], the compound was classed as inactive.

In the case of `O=C(N[C@@H](c1ccccc1)[C@@H]1CCCCN1)c1cccc(C(F)(F)F)c1Cl`, the compound was called inactive in assay [1], in assay [9], in [3] and in [8]. Moreover, the concentration at half-maximal activity (AC50) was 85 µM (active) in assay [2]; 16.6 µM (active) in [4]; 53.7 µM (active) in assay [5]; 77.2 µM (active) in assay [6]; 75.9 µM (active) in [7].

Turning to `O=Cc1ccccc1C=O`, the call in assay [2], in assay [9], in assay [3], in assay [4], in assay [10] and in assay [5] was inactive. Further, the call in [6] and in assay [7] was inactive. In addition, in assay [8], the concentration at half-maximal activity (AC50) was 18.5 µM (active).

Turning to `N[C@@H](Cc1c[nH]c2ccccc12)C(=O)O`, the outcome in [1], in [2], in assay [9], in assay [3], in [4] and in assay [5] was inactive. In addition, the compound was classed as inactive in assay [6] and in [7].

Consider `CCCCC(CC)COP(=O)(OCC(CC)CCCC)OCC(CC)CCCC` (stereo not drawn), for which the compound was classed as inactive in [1], in assay [2], in assay [3], in [4], in assay [5] and in assay [6]. Moreover, the outcome in [7] was inactive.

Take `O=C(O)c1cccnc1`: the compound was called inactive in [1], in assay [2], in [3], in assay [4], in [10] and in assay [5]. In addition, the compound was called inactive in assay [6] and in assay [7].

On to `CCOCCOCCO`, for which the call in assay [1], in assay [2], in assay [9], in [3], in [4] and in assay [5] was inactive. Besides, the compound was called inactive in [8], in assay [6] and in assay [7].
